Test systems include SR leukemia; RPMI-8226 leukemia; OVCAR-8 ovarian; OVCAR-5 ovarian; OVCAR-4 ovarian; SK-OV-3 ovarian; IGROV1 ovarian; OVCAR-3 ovarian; HS 578T breast; NCI/ADR-RES ovarian.
What all share (experiment): NCI-60 one-dose screen, 48 h (100 = growth as untreated, 0 = no growth, -100 = all killed)
Common to all, as to conditions: 10 µM unless noted

This is part of a sample that, as a whole, favours compounds with a hit. Of some 83,000 tested, about 20% had one in any assay.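 Plates (96-well) were seeded with cells, treated with compound at one concentration, and incubated for 48 hours before percent growth was determined.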 A number with no mark means an inactive call. Active and inactive are the calls of the source. The calls were made as follows: active = growth percent below 10; inactive = the rest.

Take `CC(C)OC(=O)Nn1cnc2ccccc21`: the growth in the test on SR leukemia is -48% (active); in the test with RPMI-8226 leukemia, 98.6%; in the test with OVCAR-8 ovarian, 111%; in the test on OVCAR-5 ovarian, 96.7%; with OVCAR-4 ovarian, 126%; in the test with SK-OV-3 ovarian, 114%. Moreover, the growth with IGROV1 ovarian is 23.8%; in the test on OVCAR-3 ovarian it was 111%; with HS 578T breast it was 114%; in the test on NCI/ADR-RES ovarian it was 110%.

In the case of `Cc1[nH]n(C(=S)Nc2nc3cc(Cl)c(F)cc3s2)c(=O)c1N=Nc1ccc(F)c(Cl)c1`, the growth is -45.2% (active) with SR leukemia; 70.9% in the test with RPMI-8226 leukemia; 103% with OVCAR-8 ovarian; 103% with OVCAR-5 ovarian; 91.5% in the test on OVCAR-4 ovarian; 97.8% in the test on SK-OV-3 ovarian. In addition, the growth was 88.4% in the test on IGROV1 ovarian, 98.2% in the test with OVCAR-3 ovarian, 85% in the test with HS 578T breast and 103% in the test with NCI/ADR-RES ovarian.

Regarding `COc1ccc(C2C3(C#N)C(N)=NC(=C(C#N)C#N)C23C#N)cc1OC` (stereo not given), the growth was 83.6% in the test on SR leukemia; 117% in the test on RPMI-8226 leukemia; 106% with OVCAR-8 ovarian; 93.3% in the test with OVCAR-5 ovarian; 110% in the test on OVCAR-4 ovarian; 109% with SK-OV-3 ovarian. In addition, the growth in the test on IGROV1 ovarian is 113%; with OVCAR-3 ovarian it was 109%; with HS 578T breast it was 96.5%; with NCI/ADR-RES ovarian, 114%.

As for `CC(C)(C)C(=O)OCOP(=O)(OCOC(=O)C(C)(C)C)C1CC(O)N(O)C1=O` (stereo not given), the growth is 8.3% (active) in the test with SR leukemia; 9.24% (active) in the test on RPMI-8226 leukemia; 13.7% in the test on OVCAR-8 ovarian; 73.8% with OVCAR-5 ovarian; 74.4% in the test on OVCAR-4 ovarian; 52.5% in the test with SK-OV-3 ovarian. Moreover, the growth is 3.72% (active) in the test with IGROV1 ovarian, 53.6% in the test on OVCAR-3 ovarian, -4.97% (active) with HS 578T breast and 44.6% in the test on NCI/ADR-RES ovarian.

On to `COc1ccc(Cn2cc3c(c2-c2ccccc2)CCc2cnoc2-3)cc1OC`, for which the growth in the test with SR leukemia was 18.4%; with RPMI-8226 leukemia, 22.6%; in the test with OVCAR-8 ovarian it was 38.9%; in the test with OVCAR-5 ovarian, 75.6%; with OVCAR-4 ovarian it was 41.5%; in the test with SK-OV-3 ovarian, 8.39% (active). For the same molecule, the growth was 37.7% in the test with IGROV1 ovarian, 13.8% with OVCAR-3 ovarian, 5.72% (active) with HS 578T breast and 6.32% (active) in the test on NCI/ADR-RES ovarian.

Take `N=C(N)c1ccc(-c2ccc(-c3ccc(F)cc3)s2)cc1`: the growth with SR leukemia is -24.2% (active); in the test with RPMI-8226 leukemia it was -55.5% (active); in the test with OVCAR-8 ovarian it was -28.4% (active); in the test with OVCAR-5 ovarian, -87.4% (active); in the test on OVCAR-4 ovarian, -70.8% (active); in the test with SK-OV-3 ovarian, -80% (active). The growth in the test on IGROV1 ovarian is -69.8% (active); with OVCAR-3 ovarian, -92.4% (active); with HS 578T breast, -59.4% (active); with NCI/ADR-RES ovarian, -77.1% (active).

As for `COC(=O)c1ccc2[nH]c(O)c(C(=Nc3ccc(N(C)C(=O)CN4CCN(C)CC4)cc3)c3ccc(C)cc3)c2c1`, the growth with SR leukemia is -28.2% (active); with RPMI-8226 leukemia, -32.2% (active); in the test on OVCAR-8 ovarian, -17.8% (active); with OVCAR-5 ovarian, 29.7%; in the test with OVCAR-4 ovarian, -64.3% (active); in the test with SK-OV-3 ovarian it was -12.2% (active). Moreover, the growth with IGROV1 ovarian was 1.53% (active); in the test with OVCAR-3 ovarian, -60.2% (active); in the test on HS 578T breast, -2.52% (active); in the test with NCI/ADR-RES ovarian, 70.7%.

Take `O=C(OCC1CC2(Cl)C(Cl)=C(Cl)C1(Cl)C2(Cl)Cl)C1C(C(=O)OCC2CC3(Cl)C(Cl)=C(Cl)C2(Cl)C3(Cl)Cl)C2(Cl)C(Cl)=C(Cl)C1(Cl)C2(Cl)Cl` (stereo not given): the growth in the test with SR leukemia was 93%; in the test with RPMI-8226 leukemia, 103%; in the test on OVCAR-8 ovarian, 104%; in the test with OVCAR-5 ovarian, 105%; with OVCAR-4 ovarian it was 110%; with SK-OV-3 ovarian it was 110%. The growth with IGROV1 ovarian was 115%; in the test with OVCAR-3 ovarian it was 107%; in the test with HS 578T breast it was 117%; in the test with NCI/ADR-RES ovarian, 106%.

As to `CCOc1nc(-c2ccccc2)cc2c(O)c(C(=O)N/N=C/c3ccccc3O)[nH]c(=O)c12`, the growth in the test with SR leukemia is 28.2%; in the test on RPMI-8226 leukemia, 99.3%; in the test on OVCAR-8 ovarian it was 65.4%; with OVCAR-5 ovarian, 89.7%; with OVCAR-4 ovarian it was 93%; in the test with SK-OV-3 ovarian, 102%. The growth was 50.1% with IGROV1 ovarian, 76.7% in the test with OVCAR-3 ovarian, 66.1% in the test on HS 578T breast and 5.38% (active) in the test with NCI/ADR-RES ovarian.

For `C/C=C/C/C=C/[C@H](C)C[C@H](O)[C@@H]1C[C@@H]2O[C@H]2/C=C/[C@H](O)[C@@H](O)/C=C/C[C@H](C)CC(=O)O1`, the growth is 69.9% in the test on SR leukemia; 42.8% with RPMI-8226 leukemia; 63.7% in the test on OVCAR-8 ovarian; 93.4% in the test on OVCAR-5 ovarian; 88.9% in the test on OVCAR-4 ovarian; 102% in the test with SK-OV-3 ovarian. The growth in the test on IGROV1 ovarian was 78.9%; in the test with OVCAR-3 ovarian it was 84.9%; in the test with HS 578T breast it was 11%; in the test on NCI/ADR-RES ovarian it was 71.6%.

On to `COc1ccc(-c2nc(N)n(C(=S)Nc3ccccc3)n2)cc1`, for which the growth with SR leukemia is 90.8%; in the test on RPMI-8226 leukemia, 99%; in the test on OVCAR-8 ovarian, 97.8%; in the test with OVCAR-5 ovarian, 111%; in the test with OVCAR-4 ovarian, 109%; with SK-OV-3 ovarian, 94.7%. Also, the growth in the test with IGROV1 ovarian is 99.4%; with OVCAR-3 ovarian, 103%; in the test on HS 578T breast, 87.2%; with NCI/ADR-RES ovarian it was 102%.

As for `O=C1Nc2ccccc2/C1=C/c1cn(CC(O)Cn2cc(/C=C3\C(=O)Nc4ccccc43)c3ccccc32)c2ccccc12` (stereo not given), the growth in the test with SR leukemia is -2.94% (active); with RPMI-8226 leukemia it was -41.7% (active); with OVCAR-8 ovarian it was 1.35% (active); with OVCAR-5 ovarian, -34.2% (active); in the test with OVCAR-4 ovarian, -51.7% (active); with SK-OV-3 ovarian, -38.2% (active). For the same molecule, the growth with IGROV1 ovarian is -67.4% (active); with OVCAR-3 ovarian, -85.1% (active); with HS 578T breast, -22.3% (active); in the test on NCI/ADR-RES ovarian, 31.8%.

`CCNc1nnc(COc2ccc(CNC(=O)CCCC/C=C/C(C)C)cc2OC)o1`: the growth was 89% in the test with SR leukemia; 95.5% in the test with RPMI-8226 leukemia; 106% in the test on OVCAR-8 ovarian; 103% in the test with OVCAR-5 ovarian; 103% with OVCAR-4 ovarian; 91.5% with SK-OV-3 ovarian. Also, the growth in the test with IGROV1 ovarian is 103%; in the test on OVCAR-3 ovarian, 106%; with HS 578T breast, 98.6%; in the test on NCI/ADR-RES ovarian, 102%.

Turning to `c1ccc(Nc2ncc3c(n2)-c2cccn2CC3)cc1`, the growth is 101% in the test on SR leukemia; 97% in the test with RPMI-8226 leukemia; 104% in the test on OVCAR-8 ovarian; 77.9% in the test with OVCAR-5 ovarian; 40.3% in the test on OVCAR-4 ovarian; 88.9% with SK-OV-3 ovarian. Moreover, the growth in the test on IGROV1 ovarian was 54.5%; in the test with OVCAR-3 ovarian it was 82.7%; with HS 578T breast, 91.6%; in the test on NCI/ADR-RES ovarian it was 98.7%.

The values are drawn from PubChem BioAssay (NCI).
